Results published in the supplement of paper PMC13380429.

The compounds below were run on Vero E6 infected with SARS-CoV-2 (assay: morphology score (similarity to uninfected cells); higher = more like uninfected cells). Details: 24 h.
Compound `Cc1cc([N+](=O)[O-])ccc1NS(=O)(=O)c1cc(Cl)ccc1Cl` (0.833333 µM) has a morphology score of 0.153.
With `CN[C@@H](C)CC1CCCCC1` [propylhexedrine] (10 µM) the morphology score was -0.0197.
Work on `CCCCc1nc(-c2ccc(OCCCN(CC)CC)cc2)cn1-c1ccc(Oc2ccc(Cl)cc2)cc1` [azeliragon] (0.833333 µM) yielded a morphology score of 0.129.
`CC(Cc1cccc(C(F)(F)F)c1)NCCOC(=O)c1ccccc1` (stereo not given) [benfluorex] (10 µM) showed a morphology score of 0.0298.
With `O[C@@H]1CCCC[C@H]1N1CCC(c2ccccc2)CC1` (racemic) [vesamicol] (10 µM) the morphology score was 0.23.
`CCC(=O)NCC[C@@H]1CCc2ccc3c(c21)CCO3` [ramelteon] (10 µM) was tested, and the morphology score was 0.00565.
With `CCCC(C)C1(CC)C(=O)NC(=O)NC1=O` (stereo not given) [pentobarbital] (10 µM) the morphology score was 0.0334.
Compound `Cc1noc(-c2ccc(-c3ccc(CC(=O)O)cc3)cc2)c1NC(=O)O[C@H](C)c1ccccc1` (0.833333 µM) has a morphology score of 0.148.
Compound `CCCNCCc1ccc(NS(=O)(=O)c2ccc(OC(F)(F)F)cc2)cc1` (10 µM) has a morphology score of -0.19.
`CCN1CCN(C(=O)N[C@@H](C(=O)N[C@@H]2C(=O)N3C(C(=O)O)=C(CSc4nnnn4C)CS[C@H]23)c2ccc(O)cc2)C(=O)C1=O` [cefoperazone] (10 µM) showed a morphology score of 0.206.
In the case of `O=C(/C=C\n1cnc(-c2cc(C(F)(F)F)cc(C(F)(F)F)c2)n1)N1CC(F)(F)C1` (10 µM), the morphology score is reported as -0.303.
Work on `Nc1ccn(C[C@@H](CO)OCP(=O)(O)O)c(=O)n1` [cidofovir] (10 µM) yielded a morphology score of 0.0279.
With `NCc1c[nH]c(=S)n1[C@H]1CCc2c(F)cc(F)cc2C1` [nepicastat] (10 µM) the morphology score was -0.046.

These compounds were tested on Vero E6 infected with SARS-CoV-2 (assay: SARS-CoV-2 infection rate relative to infected DMSO; higher = more infection, active = 60 or less). Details: 24 h.
With `CC1=NN(c2ccc(C)c(C)c2)C(=O)/C1=N\Nc1cccc(-c2cccc(C(=O)O)c2)c1O` [eltrombopag] (10 µM) the SARS-CoV-2 infection rate was 99% (inactive).
`CN(C)Cc1c(C(=O)NCCOc2ccc(C(=O)NO)cc2)oc2ccccc12` (10 µM) was tested, and the SARS-CoV-2 infection rate was 96.5% (inactive).
`CC(=O)Oc1ccccc1C(=O)Oc1ccccc1C(=O)O` [acetylsalicylsalicylic-acid] (10 µM) was tested, and the SARS-CoV-2 infection rate was 103% (inactive).
In the case of `C[C@@H]1C(=O)O[C@H]2C[C@@]34[C@H]5C[C@@H](C(C)(C)C)[C@]36[C@@H](OC(=O)[C@@H]6O)O[C@@]4(C(=O)O5)[C@]21O` [Ginkgolide A] (10 µM), the SARS-CoV-2 infection rate is reported as 114% (inactive).
With `Cn1c(Nc2ccc(C(F)(F)F)cc2)nc2cc(Oc3ccnc(-c4ncc(C(F)(F)F)[nH]4)c3)ccc21` (10 µM) the SARS-CoV-2 infection rate was 100% (inactive).
In the case of `N#Cc1ccc(COC[C@H]2O[C@@H](n3c(NCc4ccc(Cl)c(Cl)c4)nc4c(N)ncnc43)[C@H](O)[C@@H]2O)cc1` (10 µM), the SARS-CoV-2 infection rate is reported as 106% (inactive).
For `COc1ccc(O)cc1` [mequinol] (10 µM), the SARS-CoV-2 infection rate was 105% (inactive).
`O=C(c1ccccc1)C(O)c1ccccc1` (stereo not given) [benzoin] (10 µM) was tested, and the SARS-CoV-2 infection rate was 101% (inactive).
With `O=C1OC(CN2CCOCC2)CN1/N=C/c1ccc([N+](=O)[O-])o1` (stereo not given) [furaltadone] (10 µM) the SARS-CoV-2 infection rate was 97% (inactive).
`Cc1ccccc1/N=N/c1ccc(NC(=O)c2ccnn2C)c(C)c1` (10 µM) was tested, and the SARS-CoV-2 infection rate was 109% (inactive).
With `O=[N+]([O-])c1cccc2c(Br)n[nH]c12` [3-bromo-7-nitroindazole] (10 µM) the SARS-CoV-2 infection rate was 110% (inactive).
In the case of `Cc1cc(-c2ccc(/N=N/c3ccc4c(S(=O)(=O)O)cc(S(=O)(=O)O)c(N)c4c3O)c(C)c2)ccc1/N=N/c1ccc2c(S(=O)(=O)O)cc(S(=O)(=O)O)c(N)c2c1O` [evans-blue] (0.833333 µM), the SARS-CoV-2 infection rate is reported as 110% (inactive).
For `CC(=O)O[C@@H]1CC[C@@]2(C)[C@@H](CC[C@]3(C)[C@@H]2C(=O)C=C2[C@@H]4[C@@H](C)[C@H](C)CC[C@]4(C)CC[C@]23C)[C@@]1(C)C(=O)O` [acetyl-11-keto-beta-boswellic-acid] (10 µM), the SARS-CoV-2 infection rate was 105% (inactive).
With `COc1cc2ncnc(Nc3ccc(F)c(Cl)c3)c2cc1NC(=O)/C=C/CN1CCCCC1` [dacomitinib] (0.833333 µM) the SARS-CoV-2 infection rate was 103% (inactive).
With `CCCn1cnc2c1c(=O)n(CCCCC(C)=O)c(=O)n2C` [propentofylline] (10 µM) the SARS-CoV-2 infection rate was 102% (inactive).
`C[C@H](NCc1ccc(OCc2cccc(F)c2)cc1)C(N)=O` [safinamide] (10 µM) was tested, and the SARS-CoV-2 infection rate was 115% (inactive).
`CC[C@]12C=CCN3CC[C@@]4(c5cc([C@@]6(C(=O)OC)C[C@@H]7C[C@@H](C(C)(F)F)CN(Cc8c6[nH]c6ccccc86)C7)c(OC)cc5N(C)[C@H]4[C@@](O)(C(=O)OC)[C@@H]1OC(C)=O)[C@@H]32` [Vinflunine Ditartrate] (10 µM) was tested, and the SARS-CoV-2 infection rate was 105% (inactive).
